Source: PubChem BioAssay (EPA / NIEHS)
Active and inactive are the calls of the source. How the source made its calls: active means hit-call score of the fitted dose curve at least 0.9, where 1 is the maximum; inactive means score below 0.9.

Key:
[1] = ATG_ISRE_CIS: Attagene CIS-FACTORIAL HepG2 Assay for human Interferon Regulatory Factor 1 (IRF1) binding to an Interferon-Stimulated Response Element (ISRE) (AID 2282948); settings: HepG2 ISRE cis-reporter (Attagene), mRNA transcription readout; actives raise or lower the signal
Outline: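 HepG2 cells transiently transfected with multiplexed cis-promoter reporter units; after 24 h compound exposure, reporter mRNA quantified by RT-PCR, FAM labelling, HpaI digestion and capillary electrophoresis. Bidirectional fit versus DMSO baseline.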

[2] = ATG_M_32_CIS: Attagene CIS-FACTORIAL HepG2 Assay for M32 Transcription Factor (Internal Marker) (AID 2282949); settings: HepG2 Attagene cis-factorial M32 reporter, mRNA; actives raise or lower the signal;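 further: background control marker of the multiplexed CIS panel rather than a real target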
Outline: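 Fluorescent capillary electrophoresis peaks of HpaI-digested, FAM-labelled RT-PCR reporter products give the signal. Source: transiently transfected human liver HepG2 cells, 24 h after chemical dosing; bidirectional fitting against DMSO.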

[3] = ATG_M_06_CIS: Attagene CIS-FACTORIAL HepG2 Assay for M06 Transcription Factor (Internal Marker) (AID 2282950); settings: HepG2 Attagene CIS-FACTORIAL M06 internal marker reporter; actives raise or lower the signal
Outline: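 Steps: transfect HepG2 with multiplexed cis-element reporter constructs; dose chemical 24 h; extract RNA with DNase treatment; reverse-transcribe, PCR-amplify, 6-FAM label, HpaI digest; separate fragments by capillary electrophoresis. Activity fitted both directions versus DMSO.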

[4] = molecular target: Hypoxia-inducible factor 1-alpha (Homo sapiens) (UniProt Q16665); assay: ATG_HIF1a_CIS: Attagene CIS-FACTORIAL HepG2 Assay for human Hypoxia Inducible Factor 1 (HIF1A) (AID 2282951); settings: HepG2 Attagene cis-factorial HIF1a reporter transcription; actives raise or lower the signal
Outline: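 Activity is fitted in both directions relative to DMSO. Reporter transcripts are read by RT-PCR, fluorescent primer extension and capillary electrophoresis after 24 h chemical treatment. The cells are HepG2 carrying transiently transfected cis-element-driven reporter units responding to endogenous factors.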

[5] = molecular target: Hepatocyte nuclear factor 6 (Homo sapiens) (UniProt Q9UBC0); assay: ATG_HNF6_CIS: Attagene CIS-FACTORIAL HepG2 Assay for human Hepatocyte Nuclear Factor 6 (HNF6) (AID 2282952); settings: HepG2 Attagene cis-factorial HNF6 reporter transcription; actives raise or lower the signal
Outline: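 Reporter mRNA induction or loss in HepG2 after 24 h exposure; transient cis-MRTU transfection; fragments quantified by capillary electrophoresis; bidirectional analysis, DMSO as negative control.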

[6] = molecular target: Heat shock factor protein 1 (Homo sapiens) (UniProt Q00613); assay: ATG_HSE_CIS: Attagene CIS-FACTORIAL HepG2 Assay for human Heat Shock Transcription Factor 1 (HSE) (AID 2282953); settings: HepG2 HSE cis-reporter, Attagene RNA transcription; actives raise or lower the signal
Outline: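 Cells were transfected with cis-element-driven reporter constructs, dosed for 24 h, then total RNA was reverse-transcribed and reporter cDNA amplified, FAM-labelled and digested with HpaI. Fragments were resolved by capillary electrophoresis; gain or loss was fitted against DMSO.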

[7] = ATG_MRE_CIS: Attagene CIS-FACTORIAL HepG2 Assay for human Metal Responsive Element (MRE) (AID 2282954); settings: HepG2 MRE cis-reporter transcription, Attagene multiplex; actives raise or lower the signal
Outline: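 Transient MRTU transfection of HepG2 (FuGene 6); 24 h dosing; total RNA → oligo(dT) RT, PCR, 6-FAM primer extension, HpaI cut, CE. Bidirectional fit vs DMSO.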

[8] = ATG_PBREM_CIS: Attagene CIS-FACTORIAL HepG2 Assay for human Phenobarbital-responsive Enhancer Module (PBREM) (AID 2282955); settings: HepG2 PBREM cis-reporter, Attagene multiplexed transcription; actives raise or lower the signal
Outline: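 Endogenous transcription factor activity was read from reporter transcripts in transiently transfected human HepG2 liver cells after 24 h dosing. RT-PCR products were fluorescently labelled, HpaI-cut and sized by capillary electrophoresis; activity fitted bidirectionally against DMSO baseline.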

[9] = molecular target: Paired box protein Pax-6 (Homo sapiens) (UniProt P26367); assay: ATG_Pax6_CIS: Attagene CIS-FACTORIAL HepG2 Assay for human Paired Box 6 (PAX6) (AID 2282956); settings: HepG2 CIS-FACTORIAL PAX6 reporter transcription, RNA readout; actives raise or lower the signal
Outline: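 HepG2 cells transiently transfected with multiplexed cis-promoter reporter units (endogenous TF activity) were dosed for 24 h. Reporter mRNA was quantified by RT-PCR, 6-FAM labeling, HpaI digestion and capillary electrophoresis; bidirectional fitting versus DMSO baseline.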

[10] = ATG_PXRE_CIS: Attagene CIS-FACTORIAL HepG2 Assay for human Pregnane X Receptor Element (PXRE) (AID 2282957); settings: HepG2 Attagene CIS-FACTORIAL PXRE reporter, mRNA; actives raise or lower the signal
Outline: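 Transiently transfected HepG2 cells were dosed and incubated for 24 h. RNA was then isolated, DNase-treated, reverse-transcribed and reporter sequences amplified. Labeled, HpaI-digested fragments were quantified by capillary electrophoresis against DMSO.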

[11] = ATG_PPRE_CIS: Attagene CIS-FACTORIAL HepG2 Assay for human Peroxisome Proliferator-activated Response Element (PPRE) (AID 2282958); settings: HepG2 PPRE cis-element reporter, Attagene transcription factor profiling; actives raise or lower the signal
Outline: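 Endogenous PPRE-driven transcription is measured in HepG2 cells carrying transfected multi-reporter constructs. Reporter transcripts are quantified by RT-PCR, HpaI digestion and capillary electrophoresis 24 h after dosing. DMSO baseline, bidirectional fit.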

[12] = ATG_RORE_CIS: Attagene CIS-FACTORIAL HepG2 Assay for human RAR-related Orphan Receptor Element (RORE) (AID 2282959); settings: HepG2 Attagene cis-factorial RORE reporter, mRNA; actives raise or lower the signal
Outline: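 RORE reporter transcripts reflecting endogenous factor activity were read after 24 h compound exposure of transfected HepG2 cells, using reverse transcription, PCR, fluorescent labelling and capillary electrophoresis sizing. Gain or loss fitted against DMSO.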

[13] = ATG_Sox_CIS: Attagene CIS-FACTORIAL HepG2 Assay for human SRY-box transcription factor (SOX) (AID 2282960); settings: HepG2 Attagene cis-factorial SOX reporter, mRNA; actives raise or lower the signal
Outline: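 Reporter transcripts, measured by RT-PCR and capillary electrophoresis of labelled fragments, report endogenous SOX transcription factor activity. Transiently transfected human HepG2 cells receive chemical for 24 h; changes in either direction are fitted relative to DMSO.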

[14] = molecular target: Transcription factor Sp1 (Homo sapiens) (UniProt P08047); assay: ATG_Sp1_CIS: Attagene CIS-FACTORIAL HepG2 Assay for human Specificity Protein 1 (Sp1) (AID 2282961); settings: HepG2 Sp1 cis-reporter transcription, actives raise or lower the signal
Outline: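 Read-out is reporter transcript level, measured by RT-PCR and fluorescent capillary electrophoresis after 24 h chemical treatment. System: transiently transfected HepG2 cells reporting endogenous transcription factor activity; gain or loss fitted against DMSO baseline.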

[15] = ATG_SREBP_CIS: Attagene CIS-FACTORIAL HepG2 Assay for human Sterol Regulatory Element Binding (SREBP) (AID 2282962); settings: HepG2 Attagene cis-factorial SREBP reporter, mRNA; actives raise or lower the signal
Outline: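 HepG2 cells transiently transfected with multiplexed cis-element reporter units report endogenous transcription factor activity. After 24 h of chemical exposure, reporter mRNA was quantified by RT-PCR, 6-FAM labelling, HpaI digestion and capillary electrophoresis; bidirectional fits used DMSO as baseline.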

[16] = ATG_TA_CIS: Attagene CIS-FACTORIAL HepG2 Assay for human TA Basal Promoter (AID 2282964); settings: HepG2 Attagene CIS-factorial TA basal promoter reporter; actives raise or lower the signal
Outline: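 Steps: transfect HepG2 with MRTUs; dose 24 h; isolate RNA, DNase-treat, reverse-transcribe; PCR and FAM-label reporter cDNA; digest with HpaI 2h at 37 C; run capillary electrophoresis. Activity fitted both directions against DMSO.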

[17] = ATG_TCF_b_cat_CIS: Attagene CIS-FACTORIAL HepG2 Assay for human T-Cell-Factor with beta-catenin (TCF/b-cat) (AID 2282965); settings: HepG2 TCF/beta-catenin cis-reporter transcription, actives raise or lower the signal
Outline: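 Endogenous transcription factor activity is captured through cis-promoter reporter constructs transiently introduced into human HepG2 liver cells. Induced reporter mRNA is measured after 24 h and fitted bidirectionally relative to DMSO.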

[18] = ATG_GRE_CIS: Attagene CIS-FACTORIAL HepG2 Assay for human Glucocorticoid Response Elements (GRE) (AID 2282947); settings: HepG2 GRE cis-reporter, Attagene multiplex mRNA; actives raise or lower the signal
Outline: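 Transient MRTU transfection of human HepG2 liver cells; cis-regulated reporters report endogenous factors. 24 h dosing → RNA isolation → RT-PCR → 6-FAM primer extension → HpaI cut → CE fragment analysis. Bidirectional fit, DMSO negative control.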

[19] = molecular target: Signal transducer and activator of transcription 3 (Homo sapiens) (UniProt P40763); assay: ATG_STAT3_CIS: Attagene CIS-FACTORIAL HepG2 Assay for human Signal Transducer and Activator of Transcription 3 (STAT3) (AID 2282963); settings: HepG2, Attagene cis-factorial STAT3 reporter transcription; actives raise or lower the signal
Outline: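 Endogenous STAT3-responsive cis-element activity was read in transiently transfected HepG2 cells after 24 h treatment. Reporter transcripts were quantified via RT-PCR and capillary electrophoresis, with DMSO as negative control and bidirectional curve fitting.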

Chain of Heat shock factor protein 1 (Homo sapiens) (Q00613 whole entry, looked up, the tested form may be a part): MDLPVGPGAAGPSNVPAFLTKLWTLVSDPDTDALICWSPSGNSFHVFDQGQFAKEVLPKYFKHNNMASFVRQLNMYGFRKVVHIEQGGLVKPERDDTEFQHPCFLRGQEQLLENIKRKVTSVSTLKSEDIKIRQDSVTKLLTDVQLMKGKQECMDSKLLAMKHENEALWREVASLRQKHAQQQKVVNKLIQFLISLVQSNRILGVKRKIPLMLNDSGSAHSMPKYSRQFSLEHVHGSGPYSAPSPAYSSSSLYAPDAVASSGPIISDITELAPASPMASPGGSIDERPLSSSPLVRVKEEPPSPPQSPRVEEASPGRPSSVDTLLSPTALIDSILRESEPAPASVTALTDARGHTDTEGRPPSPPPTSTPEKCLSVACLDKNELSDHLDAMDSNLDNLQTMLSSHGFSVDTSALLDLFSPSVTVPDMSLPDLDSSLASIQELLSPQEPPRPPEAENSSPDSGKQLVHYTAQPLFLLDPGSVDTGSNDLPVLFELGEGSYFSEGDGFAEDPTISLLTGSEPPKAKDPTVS
Chain of Hypoxia-inducible factor 1-alpha (Homo sapiens) (Q16665 whole entry, looked up): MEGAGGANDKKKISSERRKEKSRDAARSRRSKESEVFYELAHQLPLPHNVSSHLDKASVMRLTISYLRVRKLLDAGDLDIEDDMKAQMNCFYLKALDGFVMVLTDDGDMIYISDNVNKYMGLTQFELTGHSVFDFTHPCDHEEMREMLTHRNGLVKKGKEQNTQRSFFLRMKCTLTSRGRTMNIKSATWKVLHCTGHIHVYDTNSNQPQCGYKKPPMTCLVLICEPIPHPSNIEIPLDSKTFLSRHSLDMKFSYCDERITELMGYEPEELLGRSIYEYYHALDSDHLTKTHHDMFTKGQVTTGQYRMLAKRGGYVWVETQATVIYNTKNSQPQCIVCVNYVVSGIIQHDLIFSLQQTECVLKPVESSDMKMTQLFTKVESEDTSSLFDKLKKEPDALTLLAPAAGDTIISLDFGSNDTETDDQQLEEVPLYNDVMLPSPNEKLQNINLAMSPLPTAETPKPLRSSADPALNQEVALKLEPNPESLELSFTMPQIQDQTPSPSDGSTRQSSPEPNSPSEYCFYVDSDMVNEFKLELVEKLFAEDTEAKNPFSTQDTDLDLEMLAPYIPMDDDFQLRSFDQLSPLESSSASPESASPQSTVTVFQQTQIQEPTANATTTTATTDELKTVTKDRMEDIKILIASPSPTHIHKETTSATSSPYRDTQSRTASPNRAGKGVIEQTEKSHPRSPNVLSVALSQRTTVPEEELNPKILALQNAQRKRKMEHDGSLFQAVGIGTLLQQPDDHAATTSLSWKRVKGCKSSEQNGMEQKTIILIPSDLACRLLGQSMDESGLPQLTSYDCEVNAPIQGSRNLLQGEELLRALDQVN
Chain of Hepatocyte nuclear factor 6 (Homo sapiens) (Q9UBC0 whole entry, looked up, the tested form may be a part): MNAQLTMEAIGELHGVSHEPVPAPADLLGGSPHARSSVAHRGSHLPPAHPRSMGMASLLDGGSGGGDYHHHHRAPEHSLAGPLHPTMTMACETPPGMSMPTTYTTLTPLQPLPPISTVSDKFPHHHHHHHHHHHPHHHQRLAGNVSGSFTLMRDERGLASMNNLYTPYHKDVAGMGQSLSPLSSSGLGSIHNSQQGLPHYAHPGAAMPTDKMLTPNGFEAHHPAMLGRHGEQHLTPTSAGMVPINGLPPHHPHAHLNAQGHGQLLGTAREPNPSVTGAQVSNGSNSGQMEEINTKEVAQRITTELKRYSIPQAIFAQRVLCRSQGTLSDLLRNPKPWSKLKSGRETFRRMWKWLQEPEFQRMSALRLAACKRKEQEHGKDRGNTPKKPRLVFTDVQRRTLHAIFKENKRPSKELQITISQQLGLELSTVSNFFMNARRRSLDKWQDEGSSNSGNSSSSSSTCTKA
Chain of Signal transducer and activator of transcription 3 (Homo sapiens) (P40763 whole entry, looked up): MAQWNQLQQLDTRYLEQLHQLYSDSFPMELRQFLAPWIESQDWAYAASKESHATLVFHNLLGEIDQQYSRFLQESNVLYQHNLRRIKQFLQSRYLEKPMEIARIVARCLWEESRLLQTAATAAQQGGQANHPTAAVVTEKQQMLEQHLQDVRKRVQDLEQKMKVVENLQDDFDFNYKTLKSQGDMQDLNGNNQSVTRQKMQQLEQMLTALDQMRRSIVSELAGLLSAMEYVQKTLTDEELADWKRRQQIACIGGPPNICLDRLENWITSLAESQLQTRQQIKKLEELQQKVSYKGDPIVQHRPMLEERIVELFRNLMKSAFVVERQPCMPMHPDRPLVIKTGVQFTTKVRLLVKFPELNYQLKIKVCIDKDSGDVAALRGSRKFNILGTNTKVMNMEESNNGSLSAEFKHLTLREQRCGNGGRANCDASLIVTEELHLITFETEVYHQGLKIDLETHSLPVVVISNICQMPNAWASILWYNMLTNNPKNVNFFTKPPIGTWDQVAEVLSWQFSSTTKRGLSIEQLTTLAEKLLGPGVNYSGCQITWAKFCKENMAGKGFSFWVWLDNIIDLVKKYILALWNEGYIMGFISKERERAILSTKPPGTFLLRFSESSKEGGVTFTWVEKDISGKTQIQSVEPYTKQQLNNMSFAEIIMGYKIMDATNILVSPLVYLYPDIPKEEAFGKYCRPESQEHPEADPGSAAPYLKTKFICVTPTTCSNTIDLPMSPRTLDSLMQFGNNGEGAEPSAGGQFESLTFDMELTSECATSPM
Chain of Paired box protein Pax-6 (Homo sapiens) (P26367 whole entry, looked up): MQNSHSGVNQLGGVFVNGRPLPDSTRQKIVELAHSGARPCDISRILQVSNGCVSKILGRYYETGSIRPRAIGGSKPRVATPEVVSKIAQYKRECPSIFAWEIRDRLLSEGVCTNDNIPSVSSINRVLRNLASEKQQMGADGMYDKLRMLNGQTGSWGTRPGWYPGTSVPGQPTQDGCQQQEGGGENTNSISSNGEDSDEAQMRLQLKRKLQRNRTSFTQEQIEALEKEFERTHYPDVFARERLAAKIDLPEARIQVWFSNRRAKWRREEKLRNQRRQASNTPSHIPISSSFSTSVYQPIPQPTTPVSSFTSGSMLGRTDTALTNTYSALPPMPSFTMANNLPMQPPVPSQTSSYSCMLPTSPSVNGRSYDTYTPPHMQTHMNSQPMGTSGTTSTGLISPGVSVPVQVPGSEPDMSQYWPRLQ
Chain of Transcription factor Sp1 (Homo sapiens) (P08047 whole entry, looked up): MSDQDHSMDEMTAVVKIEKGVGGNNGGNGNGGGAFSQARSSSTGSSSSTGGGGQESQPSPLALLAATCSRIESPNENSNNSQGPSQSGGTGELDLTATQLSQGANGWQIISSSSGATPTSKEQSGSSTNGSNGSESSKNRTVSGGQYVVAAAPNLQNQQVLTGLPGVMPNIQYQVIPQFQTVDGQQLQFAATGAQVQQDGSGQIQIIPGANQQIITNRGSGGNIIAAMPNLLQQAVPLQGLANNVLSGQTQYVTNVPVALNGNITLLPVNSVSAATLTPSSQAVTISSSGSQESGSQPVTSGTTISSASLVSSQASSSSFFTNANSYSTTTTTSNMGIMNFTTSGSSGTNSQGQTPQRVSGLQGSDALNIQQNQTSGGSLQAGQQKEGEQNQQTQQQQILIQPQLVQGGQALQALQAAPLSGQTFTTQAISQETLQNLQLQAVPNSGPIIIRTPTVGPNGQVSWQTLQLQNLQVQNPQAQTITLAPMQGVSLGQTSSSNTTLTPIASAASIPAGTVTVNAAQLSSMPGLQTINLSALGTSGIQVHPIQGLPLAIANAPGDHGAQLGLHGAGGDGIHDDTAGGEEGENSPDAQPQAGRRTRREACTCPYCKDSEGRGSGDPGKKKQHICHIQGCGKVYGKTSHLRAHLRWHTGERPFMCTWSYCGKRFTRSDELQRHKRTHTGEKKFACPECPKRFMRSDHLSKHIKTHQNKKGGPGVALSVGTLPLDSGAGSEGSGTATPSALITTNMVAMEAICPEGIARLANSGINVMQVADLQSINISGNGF

CCCCCOC(=O)CCC
outcome [1]: inactive
outcome [2]: inactive
outcome [3]: inactive
outcome [4]: inactive
outcome [5]: inactive
outcome [6]: inactive
outcome [7]: inactive
outcome [8]: inactive
outcome [9]: inactive
outcome [10]: inactive
outcome [11]: inactive
outcome [12]: inactive
outcome [13]: inactive
outcome [14]: inactive
outcome [15]: inactive
outcome [16]: inactive
outcome [17]: inactive

CCCCCCCCCCCCCOS(=O)(=O)O
outcome [18]: inactive
outcome [2]: inactive
outcome [3]: inactive
outcome [4]: inactive
outcome [5]: inactive
outcome [6]: inactive
outcome [7]: inactive
outcome [9]: inactive
outcome [10]: inactive
AC50 [11]: 7.4 µM (active)
outcome [12]: inactive
outcome [13]: inactive
outcome [14]: inactive
outcome [15]: inactive
outcome [19]: inactive
outcome [17]: inactive

CO[Si](CCCn1c(=O)n(CCC[Si](OC)(OC)OC)c(=O)n(CCC[Si](OC)(OC)OC)c1=O)(OC)OC
outcome [1]: inactive
outcome [2]: inactive
outcome [3]: inactive
outcome [4]: inactive
outcome [5]: inactive
outcome [6]: inactive
outcome [7]: inactive
outcome [8]: inactive
outcome [9]: inactive
AC50 [10]: 28.6 µM (active)
outcome [11]: inactive
outcome [12]: inactive
outcome [13]: inactive
outcome [14]: inactive
outcome [15]: inactive
outcome [19]: inactive
outcome [16]: inactive
outcome [17]: inactive

O=C=NC1CCC(CC2CCC(N=C=O)CC2)CC1 (centres undefined)
outcome [18]: inactive
AC50 [2]: 164 µM (active)
outcome [3]: inactive
outcome [4]: inactive
outcome [5]: inactive
outcome [7]: inactive
AC50 [8]: 63.1 µM (active)
outcome [9]: inactive
outcome [10]: inactive
AC50 [11]: 68.9 µM (active)
AC50 [12]: 69.6 µM (active)
outcome [13]: inactive
outcome [14]: inactive
AC50 [19]: 164 µM (active)
outcome [16]: inactive
AC50 [17]: 69.3 µM (active)

CCCCCCCCCCCCN(CCCCCCCCCCCC)CCCCCCCCCCCC
outcome [1]: inactive
outcome [2]: inactive
outcome [3]: inactive
outcome [4]: inactive
outcome [5]: inactive
outcome [6]: inactive
outcome [7]: inactive
outcome [8]: inactive
outcome [9]: inactive
outcome [10]: inactive
outcome [11]: inactive
outcome [12]: inactive
outcome [13]: inactive
outcome [14]: inactive
outcome [19]: inactive
outcome [16]: inactive
outcome [17]: inactive

CCCC1CCC(=O)O1 (centres undefined)
outcome [18]: inactive
outcome [2]: inactive
outcome [3]: inactive
outcome [4]: inactive
outcome [5]: inactive
outcome [6]: inactive
outcome [7]: inactive
outcome [8]: inactive
outcome [9]: inactive
outcome [10]: inactive
outcome [11]: inactive
outcome [12]: inactive
outcome [13]: inactive
outcome [14]: inactive
outcome [15]: inactive
outcome [19]: inactive
outcome [17]: inactive

COc1ccc(NC(=O)CC(C)=O)cc1
outcome [1]: inactive
outcome [2]: inactive
outcome [3]: inactive
outcome [4]: inactive
outcome [5]: inactive
outcome [6]: inactive
outcome [7]: inactive
outcome [8]: inactive
outcome [9]: inactive
outcome [10]: inactive
outcome [11]: inactive
outcome [12]: inactive
outcome [13]: inactive
outcome [14]: inactive
outcome [15]: inactive
outcome [19]: inactive
outcome [16]: inactive
outcome [17]: inactive
